Results taken from the supplement of paper PMC13392028.

Test system: PvIESI-1 RRM domain (Plasmodium vivax PVP01_0939900 aa 896-1203, GST fusion)
Assay: RBNS R-value (6-mer enrichment in protein-bound RNA vs input library) (ratio); higher = stronger binding preference; the methods of the paper give 50 / 100 / 500 nM protein instead
Details: protein concentration: 250 nM
Method in brief: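 A random 40-mer in vitro transcribed RNA library was incubated at room temperature with purified GST-tagged RNA-recognition-motif regions of orthologues from three Plasmodium species, expressed in E. coli. After capture on glutathione magnetic agarose beads and three washes, bound RNA and input were reverse transcribed and sequenced on a MiSeq. The R-value reports each motif's enrichment in bound RNA over input via the Burge lab pipeline. Motifs were 6-mers from one replicate.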

Sequence | RBNS R-value
GAUGAU | 3.86
UGAUGA | 5.51
UUGAUA | 2.87
UGAUUG | 3.56
CUGAUU | 3.89
UGAUGG | 3.91
UGAUCU | 2
GAUUUG | 2.81
GAUGGC | 2.5
AUGAUA | 3.08
CUGAUA | 2.42
GUGAUU | 2.96
UGAUUU | 4.88
GAUGCC | 1.89
UUUGAU | 3.94
CGUGAU | 2.33
AUGAUU | 4.49
GAUGAC | 2.47
UGAUGU | 4.24
GAUUGC | 2.21
CACCCG | 1.41
AUUGAU | 3.54

Same assay, conditions: protein concentration: 500 nM

Sequence | RBNS R-value
GAUGAU | 4.13
UGAUGA | 5.62
UUGAUA | 3.36
UGAUUG | 3.76
CUGAUU | 4.11
UGAUGG | 4.11
UGAUCU | 2.15
GAUUUG | 2.87
GAUGGC | 2.55
AUGAUA | 3.49
CUGAUA | 2.81
GUGAUU | 3.22
UGAUUU | 5
GAUGCC | 2.11
UUUGAU | 4.25
CGUGAU | 2.54
AUGAUU | 4.79
GAUGAC | 2.67
UGAUGU | 4.51
GAUUGC | 2.33
CACCCG | 1.76
AUUGAU | 3.72

Same assay, conditions: protein concentration: 1000 nM

Sequence | RBNS R-value
GAUGAU | 3.88
UGAUGA | 5.25
UUGAUA | 3.32
UGAUUG | 3.39
CUGAUU | 3.75
UGAUGG | 3.78
UGAUCU | 2.14
GAUUUG | 2.62
GAUGGC | 2.36
AUGAUA | 3.64
CUGAUA | 2.81
GUGAUU | 3.1
UGAUUU | 4.69
GAUGCC | 2.06
UUUGAU | 3.98
CGUGAU | 2.51
AUGAUU | 4.59
GAUGAC | 2.51
UGAUGU | 4.13
GAUUGC | 2.1
CACCCG | 1.77
AUUGAU | 3.67
